About 2,000 (36%) of roughly 5,500 compounds were called active. Roughly 18% stayed inconclusive and do not appear here. No stated cut-off is given here; in the data, active means normalized growth mostly below about 0.91 (no sharp cut-off); inconclusive means no clear call, values can overlap the other calls; inactive means mostly above about 0.92. Some of the results follow.
Test: chemical genetic growth profiling, strain panel (AID 1159580);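 further: tested at 20 µM; growth read once vehicle control cultures reached saturation at 30 °C; 1 = growth at the plate median or of vehicle wells; lower values mean less growth of the strain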
Settings: growth OD

Measured: normalized growth

CC[C@H]1OC(=O)[C@H](C)[C@@H](O[C@H]2C[C@@](C)(OC)[C@@H](O)[C@H](C)O2)[C@H](C)[C@@H](O[C@@H]2O[C@H](C)C[C@H](N(C)C)[C@H]2O)[C@](C)(O)C[C@@H](C)/C(=N/OCOCCOC)[C@H](C)[C@@H](O)[C@]1(C)O
inactive: S. cerevisiae deletion strains, locus YJR075W, strain HOC1, active compounds read low 0.989 | S. cerevisiae deletion strains, locus YKL009W, strain mrt4, active compounds read low 1.01 | S. cerevisiae deletion strains, locus YKL068W, active compounds read low 1 | S. cerevisiae deletion strains, locus YKL085W, strain MDH1 (second series), active compounds read low 1 | S. cerevisiae deletion strains, locus YKL085W, strain MDH1, active compounds read low 1 | S. cerevisiae deletion strains, locus YKL160W, strain elf1, active compounds read low 1.02 | S. cerevisiae deletion strains, locus YKL190W, strain CNB1, active compounds read low 1 | S. cerevisiae deletion strains, locus YKR001C, strain vps1, active compounds read low 1.01 | S. cerevisiae deletion strains, locus YKR026C, strain gcn3, active compounds read low 1 | S. cerevisiae deletion strains, locus YKR091W, strain srl3, active compounds read low 1 | S. cerevisiae deletion strains, locus YLL001W, strain dnm1, active compounds read low 1.02 | S. cerevisiae deletion strains, locus YLL026W, active compounds read low 1.01 | S. cerevisiae deletion strains, locus YLL041C, strain sdh2, active compounds read low 1.01 | S. cerevisiae deletion strains, locus YLR027C, strain aat2, active compounds read low 1.01 | S. cerevisiae deletion strains, locus YLR039C, strain RIC1, active compounds read low 0.968 | S. cerevisiae deletion strains, locus YLR058C, strain SHM2, active compounds read low 0.998 | S. cerevisiae deletion strains, locus YLR102C, strain apc9, active compounds read low 0.989 | S. cerevisiae deletion strains, locus YLR113W, strain HOG1, active compounds read low 0.967 | S. cerevisiae deletion strains, locus YLR221C, strain rsa3, active compounds read low 1.01 | S. cerevisiae deletion strains, locus YLR258W, strain gsy2, active compounds read low 1.02 | S. cerevisiae deletion strains, locus YLR262C, strain YPT6 (second series), active compounds read low 0.989 | S. cerevisiae deletion strains, locus YLR262C, strain YPT6, active compounds read low 0.997 | S. cerevisiae deletion strains, locus YLR268W, strain sec22, active compounds read low 1.03 | S. cerevisiae deletion strains, locus YLR320W, strain mms22, active compounds read low 0.993 | S. cerevisiae deletion strains, locus YLR330W, strain CHS5, active compounds read low 1.01 | S. cerevisiae deletion strains, locus YLR342W, strain FKS1 (second series), active compounds read low 1.01 | S. cerevisiae deletion strains, locus YLR342W, strain FKS1, active compounds read low 1.02 | S. cerevisiae deletion strains, locus YLR357W, strain rsc2, active compounds read low 1.05 | S. cerevisiae deletion strains, locus YLR370C, strain arc18, active compounds read low 1.01 | S. cerevisiae deletion strains, locus YLR371W, strain rom2, active compounds read low 0.972 | S. cerevisiae deletion strains, locus YLR418C, strain cdc73, active compounds read low 1.03 | S. cerevisiae deletion strains, locus YML016C, strain PPZ1, active compounds read low 1.01 | S. cerevisiae deletion strains, locus YML032C, strain rad52, active compounds read low 1.01 | S. cerevisiae deletion strains, locus YML120C, strain ndi1, active compounds read low 1.01 | S. cerevisiae deletion strains, locus YML124C, strain tub3, active compounds read low 0.999 | S. cerevisiae deletion strains, locus YMR058W, strain fet3, active compounds read low 1.01 | S. cerevisiae deletion strains, locus YMR078C, strain ctf18, active compounds read low 1.01 | S. cerevisiae deletion strains, locus YMR125W, strain sto1, active compounds read low 1.01 | S. cerevisiae deletion strains, locus YMR129W, active compounds read low 1.02 | S. cerevisiae deletion strains, locus YMR205C, strain PFK2, active compounds read low 0.99 | S. cerevisiae deletion strains, locus YMR223W, strain ubp8, active compounds read low 1.03 | S. cerevisiae deletion strains, locus YMR231W, strain pep5, active compounds read low 1.01 | S. cerevisiae deletion strains, locus YMR307W, strain GAS1, active compounds read low 1.02 | S. cerevisiae deletion strains, locus YNL067W, strain RPL9B, active compounds read low 0.986 | S. cerevisiae deletion strains, locus YNL071W, strain lat1, active compounds read low 0.955 | S. cerevisiae deletion strains, locus YNL183C, strain NPR1, active compounds read low 0.937 | S. cerevisiae deletion strains, locus YNL209W, strain ssb2, active compounds read low 1.01 | S. cerevisiae deletion strains, locus YNL233W, strain BNI4, active compounds read low 0.977 | S. cerevisiae deletion strains, locus YNL248C, strain rpa49, active compounds read low 1.03 | S. cerevisiae deletion strains, locus YNL250W, strain rad50, active compounds read low 1.05 | S. cerevisiae deletion strains, locus YNL271C, strain bni1, active compounds read low 1.01 | S. cerevisiae deletion strains, locus YNL298W, strain CLA4, active compounds read low 1.02 | S. cerevisiae deletion strains, locus YNL307C, strain MCK1, active compounds read low 1 | S. cerevisiae deletion strains, locus YNL322C, strain KRE1 (second series), active compounds read low 1.01 | S. cerevisiae deletion strains, locus YNR049C, strain mso1, active compounds read low 1.01 | S. cerevisiae deletion strains, locus YNR052C, strain pop2, active compounds read low 1 | S. cerevisiae deletion strains, locus YOL006C, strain TOP1, active compounds read low 0.92 | S. cerevisiae deletion strains, locus YOL012C, strain htz1 1.11 | S. cerevisiae deletion strains, locus YOL147C, strain pex11, active compounds read low 1.01 | S. cerevisiae deletion strains, locus YOR001W, strain rrp6, active compounds read low 1.01 | S. cerevisiae deletion strains, locus YOR061W, strain CKA2, active compounds read low 1 | S. cerevisiae deletion strains, locus YOR069W, strain VPS5, active compounds read low 1.01 | S. cerevisiae deletion strains, locus YOR070C, strain gyp1, active compounds read low 1 | S. cerevisiae deletion strains, locus YOR080W, strain dia2, active compounds read low 1.02 | S. cerevisiae deletion strains, locus YOR083W, strain WHI5, active compounds read low 1.02 | S. cerevisiae deletion strains, locus YOR106W, strain vam3, active compounds read low 1.03 | S. cerevisiae deletion strains, locus YOR136W, strain idh2, active compounds read low 1.02 | S. cerevisiae deletion strains, locus YOR144C, strain elg1, active compounds read low 1 | S. cerevisiae deletion strains, locus YOR184W, strain ser1, active compounds read low 1.01 | S. cerevisiae deletion strains, locus YOR231W, strain MKK1, active compounds read low 0.988 | S. cerevisiae deletion strains, locus YOR265W, strain rbl2, active compounds read low 1.01 | S. cerevisiae deletion strains, locus YOR270C, strain vph1, active compounds read low 1.01 | S. cerevisiae deletion strains, locus YOR290C, strain snf2, active compounds read low 1.01 | S. cerevisiae deletion strains, locus YOR316C, strain cot1, active compounds read low 0.994 | S. cerevisiae deletion strains, locus YPL051W, strain arl3, active compounds read low 1.01 | S. cerevisiae deletion strains, locus YPL055C, strain LGE1, active compounds read low 0.988 | S. cerevisiae deletion strains, locus YPL078C, strain atp4, active compounds read low 1.01 | S. cerevisiae deletion strains, locus YPL106C, strain sse1, active compounds read low 1.04 | S. cerevisiae deletion strains, locus YPL240C, strain hsp82, active compounds read low 1.01 | S. cerevisiae deletion strains, locus YPL241C, strain CIN2, active compounds read low 1 | S. cerevisiae deletion strains, locus YPL256C, strain CLN2, active compounds read low 0.994 | S. cerevisiae deletion strains, locus YPR119W, strain clb2, active compounds read low 0.989 | S. cerevisiae deletion strains, locus YPR141C, strain kar3, active compounds read low 1.01 | S. cerevisiae deletion strains, locus YPR163C, strain tif3, active compounds read low 1 | S. cerevisiae deletion strains, locus YPR167C, strain met16, active compounds read low 1.01 | S. cerevisiae deletion strains, strain wtn01, active compounds read low 1.02 | S. cerevisiae strains, strain wild type, active compounds read low 1.01

From PubChem BioAssay AID1159580 (chemical genetic matrix, 2015)
